experiment: changes in parasitized red cell lysis, either direction – P. falciparum Indochina, OD700, 3 h, PSAC antagonist project, primary screen (AID 1156); conditions: P. falciparum-infected erythrocytes, osmotic lysis, higher = more signal, called active from +8 up or from −8 down

z-score, inactive:
Cc1ccc(N2C(=O)c3ccccc3[C@@H](C(=O)NC3CC3)[C@@H]2c2ccc(CO)cc2)nc1 0.62
O=C1C[C@@](C(=O)NCC(F)(F)F)(c2ccc([N+](=O)[O-])cc2)[C@@H](c2ccc(CO)cc2I)N1C1CCCCC1 2.56
Cc1ccc(S[C@]2(C(=O)NCCCN(C)C)CC(=O)N(Cc3cc(C(F)(F)F)cc(C(F)(F)F)c3)[C@@H]2c2ccc(CO)cc2)cc1 -0.0534
C=C(COC)/C(=C/C[C@@H](OC(=O)c1ccncc1)c1ccc(CO)o1)c1cc(C(=O)OC)ccc1OC 1.57
C=C[C@H](OC)[C@@H](OC(=O)Nc1ccc(OC)cc1)c1ccc(O)c(F)c1 -0.433
COCCOC(=O)N1C(=O)[C@@]2(c3cc(C#CC4(O)CCCCCC4)ccc31)[C@H](c1ccccc1OCCO)N1[C@H](c3ccccc3)[C@H](c3ccccc3)OC(=O)[C@H]1[C@@H]2C(=O)N1CCN(c2ncccn2)CC1 0.824
C=CC(=C)[C@H]1Oc2ccccc2S(=O)(=O)N2CCC[C@@H]12 -0.309
[N-]=[N+]=Nc1ccccc1[C@@H]1OC(c2ccc(OCCCO)cc2)=N[C@]1(Cc1ccccc1)C(=O)N1CCOCC1 2.51
COCCOC(=O)N1C(=O)[C@@]2(c3cc(C#CCCO)ccc31)[C@H](C(N)=O)[C@H]1C(=O)O[C@H](c3ccccc3)[C@H](c3ccccc3)N1[C@@H]2c1ccc(O)cc1 -0.458
C=C(C(=O)CC[C@@H](OC(=O)c1cccnc1)c1ccccc1OCCO)C(C)C 0.759
C=CCNC(=O)[C@H]1[C@@H]2C(=O)O[C@@H](c3ccccc3)[C@@H](c3ccccc3)N2[C@@H](c2ccccc2OCCO)[C@]12C(=O)Nc1ccc(C#CCC(C(=O)OC)C(=O)OC)cc12 -0.223

experiment: plasmodial surface anion channel blockers, osmotic lysis – cell-based, P. falciparum Indochina, OD700, 18 h, primary screen (AID 1157); conditions: P. falciparum Indochina infected erythrocytes, osmotic lysis OD700, 18 h; higher = more signal, called active from +8 up or from −8 down

z-score, inactive:
CC(C)[Si]1(C(C)C)O[C@@H](c2ccccc2)c2cc(-c3ccc(-c4ccc(Cl)c(Cl)c4)o3)nc(-c3ccccc3)c21 0.656
OCCCC1=CC(c2cccs2)N(Cc2cc3c(cc2Br)OCO3)CC1 (stereo unspecified) 0.625
CCOC(=O)C[C@H]1[C@H](OC(=O)c2ccc(C(=O)c3ccccc3)cc2)[C@@H](NC(=O)c2ccc3ccccc3c2)c2cc(OCCCO)ccc2N1C(=O)Cc1ccc(OC)cc1 0.184
C=C(CC1([C@@H](NP(=O)(c2ccccc2)c2ccccc2)[C@H]2C[C@@H]2CCCC)CC1)c1ccccc1 0.935
COc1cc(COC(C)=O)ccc1OC(C)=O -2.3
C=C(CCCC)/C(=C/C[C@@H](OC(=O)c1ccncc1)c1ccc(OCCO)cc1)c1cc(C(=O)OC)ccc1OC 0.969
C=C(CCCC)C(=O)CC[C@@H](OC(=O)c1ccccc1-c1ccccc1C(=O)O)c1ccc(OCCO)cc1 0.602
COCCOC(=O)N1C(=O)[C@@]2(c3cc(C#CCC(C(=O)OC)C(=O)OC)ccc31)[C@H](C(=O)Nc1nc3ccccc3s1)[C@H]1C(=O)O[C@H](c3ccccc3)[C@H](c3ccccc3)N1[C@@H]2c1ccccc1OCCO 2.31
NC(=O)N1C(=O)C2C(C1=O)C1C=C(c3ccc(CO)cc3)C2C(c2cccs2)N1Cc1cccc(OC(F)(F)F)c1 (stereo unspecified) -1.98
COCCOC(=O)N1C(=O)[C@@]2(c3cc(C#CCNC(N)=O)ccc31)[C@H](C(=O)N1CCN(c3ncccn3)CC1)[C@H]1C(=O)O[C@H](c3ccccc3)[C@H](c3ccccc3)N1[C@@H]2c1ccc(OCCO)cc1 0.778
CCCc1cc2c(n1Cc1cc(F)cc(F)c1)C(C)C1CN(C(=O)c3ccccc3)C(C)(C(=O)OC)C21 (stereo unspecified) 0.251
CCCC[C@@H]1C[C@H]1[C@@H](NC(=O)c1ccco1)c1ccc(-c2ccccc2)cc1 -1.91
C=CC[C@@]12N=C(c3ccc(OCCCO)cc3)O[C@@H]1c1ccccc1N(C)C2=O 3.46
COC(=O)[C@@]1(Cc2ccccc2)N=C(c2ccc(OCCCO)cc2)O[C@H]1c1ccccc1 1.89
COc1cccc(-c2cccc(=O)o2)c1 0.611
C=C[C@H](CO[Si](CC)(CC)CC)N(Cc1ccc(OC(C)=O)c(OC)c1)S(=O)(=O)c1ccc(Br)cc1 -1.39
NC(=O)NCC#Cc1ccc2c(c1)[C@]1(C(=O)N2)[C@H](c2ccc(O)cc2)N2[C@H](c3ccccc3)[C@H](c3ccccc3)OC(=O)[C@H]2[C@@H]1C(=O)O 0.485
COC(=O)C[C@H]1O[C@]2(C(=O)N(C)c3ccccc32)[C@@H](C)[C@@H]1[Si](C)(C)F -2.12
O=C1C2C=CC(C(O)c3cc(C(F)(F)F)cc(C(F)(F)F)c3)N(n3cnnc3)C2C(=O)N1Cc1ccccc1 (stereo unspecified) 0.833
Cc1nc2cc(Br)ccc2c(=O)o1 -0.509
C=C(CCCC)/C(=C/C[C@@H](OC(C)=O)c1ccc(OCCO)cc1)c1cnc2ccccc2c1 1.34
COc1cc2c(cc1O)C(C1CC1)N(Cc1sc3ccccc3c1Cl)CC2 (stereo unspecified) 1.33
COc1cc2c(cc1O)C(c1cccs1)N(C)CC2 (stereo unspecified) 0.352
CN1C=C(C(=O)OCCS(C)(=O)=O)C(C(=O)OCCS(C)(=O)=O)=CC(c2ccc(CO)cc2)=CC1C1CC1 (stereo unspecified) 0.897
Cc1ccc(N2C(=O)c3ccccc3[C@@H](C(=O)NC3CC3)[C@@H]2c2ccc(CO)cc2)nc1 -0.0389
O=C1C[C@@](C(=O)NCC(F)(F)F)(c2ccc([N+](=O)[O-])cc2)[C@@H](c2ccc(CO)cc2I)N1C1CCCCC1 0.599
Cc1ccc(S[C@]2(C(=O)NCCCN(C)C)CC(=O)N(Cc3cc(C(F)(F)F)cc(C(F)(F)F)c3)[C@@H]2c2ccc(CO)cc2)cc1 0.327
C=C(COC)/C(=C/C[C@@H](OC(=O)c1ccncc1)c1ccc(CO)o1)c1cc(C(=O)OC)ccc1OC 0.308
C=C[C@H](OC)[C@@H](OC(=O)Nc1ccc(OC)cc1)c1ccc(O)c(F)c1 0.253
COCCOC(=O)N1C(=O)[C@@]2(c3cc(C#CC4(O)CCCCCC4)ccc31)[C@H](c1ccccc1OCCO)N1[C@H](c3ccccc3)[C@H](c3ccccc3)OC(=O)[C@H]1[C@@H]2C(=O)N1CCN(c2ncccn2)CC1 0.712
C=CC(=C)[C@H]1Oc2ccccc2S(=O)(=O)N2CCC[C@@H]12 0.01
[N-]=[N+]=Nc1ccccc1[C@@H]1OC(c2ccc(OCCCO)cc2)=N[C@]1(Cc1ccccc1)C(=O)N1CCOCC1 3.91
COCCOC(=O)N1C(=O)[C@@]2(c3cc(C#CCCO)ccc31)[C@H](C(N)=O)[C@H]1C(=O)O[C@H](c3ccccc3)[C@H](c3ccccc3)N1[C@@H]2c1ccc(O)cc1 -0.0317
C=C(C(=O)CC[C@@H](OC(=O)c1cccnc1)c1ccccc1OCCO)C(C)C 0.601
C=CCNC(=O)[C@H]1[C@@H]2C(=O)O[C@@H](c3ccccc3)[C@@H](c3ccccc3)N2[C@@H](c2ccccc2OCCO)[C@]12C(=O)Nc1ccc(C#CCC(C(=O)OC)C(=O)OC)cc12 0.909
